Among all 2,100 compounds or so, about 1,100 (52%) were called active. Another 29% or so got no clear call; they are omitted. The set was probably picked from earlier hits. This is one part of the list. Values without a mark were called inactive. Calls follow the shape of the dose curve; as a rule, active = well fitted inhibition curve with a large enough effect; inconclusive = small, poorly fitted or top-dose-only effect; inactive = no such curve, though single readings can be large or run the other way.
% is scaled to controls: 0 for no effect and ±100 for the full control effect; potency is read from the fitted curve at half-maximal effect.

DNA dC->dU-editing enzyme APOBEC-3F (Homo sapiens), sequence (Q8IUX4 whole entry, looked up): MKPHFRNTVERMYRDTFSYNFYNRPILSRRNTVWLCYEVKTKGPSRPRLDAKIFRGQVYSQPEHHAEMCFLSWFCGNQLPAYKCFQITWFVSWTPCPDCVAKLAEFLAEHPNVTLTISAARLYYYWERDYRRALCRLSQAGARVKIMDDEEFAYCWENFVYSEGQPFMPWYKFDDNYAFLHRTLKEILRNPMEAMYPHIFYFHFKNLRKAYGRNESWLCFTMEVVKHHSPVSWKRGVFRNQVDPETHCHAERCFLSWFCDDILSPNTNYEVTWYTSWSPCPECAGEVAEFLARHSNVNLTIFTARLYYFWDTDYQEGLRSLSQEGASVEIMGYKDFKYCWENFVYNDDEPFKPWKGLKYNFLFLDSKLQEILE

This assay concerns the target DNA dC->dU-editing enzyme APOBEC-3F (Homo sapiens) (UniProt Q8IUX4). In words: qHTS for inhibitors of Vif-A3F interactions: Cherry picks counterscreen. Also: nearly all actives have a fitted effect of over 65% in size. The following applies: HeLa A3F-eYFP/Vif cells, eYFP fluorescence, 24 h; series mostly up to 46.1 µM; activity, negative = inhibitor: at the top concentration. Summed up:
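Rescue of Vif-driven A3F-eYFP degradation read as cellular eYFP fluorescence after 24 h compound exposure (several concentrations) in stable HeLa cells; MG132 (2 mM stock) as positive control.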
Turning to `C/C(=N\NC(N)=S)C12CC3CC(CC(C3)C1)C2`, the “activity, negative = inhibitor” value was -4.36% [at 36.9 µM].
For `Cc1sc2ncnc(SCC(=O)NC(C)(C)C)c2c1C`, the “activity, negative = inhibitor” value is 2.59%.
For `COc1cccc(C2=CC(c3cccs3)n3nnnc3N2)c1` (stereo unspecified), the Potency is 5.59 µM (active).
Consider `COc1ccccc1C1c2ccc3ccccc3c2Oc2ncn(CCN(C)C)c(=N)c21` (stereo unspecified), for which the Potency is 15.8 µM (active).
On to `COc1ccccc1N1C(=O)c2cccc3c(C(=O)O)ccc(c23)C1=O`, for which the “activity, negative = inhibitor” value was -7.57% [at 36.9 µM].
`CCOc1ccc(-c2cc(C(=O)N/N=C(\C)c3cccnc3)c3ccccc3n2)cc1`: the “activity, negative = inhibitor” value is -1.35% [at 36.9 µM].
Consider `C/C(=N\NC(=S)NCc1ccccc1)c1cccs1`, for which the “activity, negative = inhibitor” value was 0.839%.
For `Oc1ccc(C=NNC(=S)Nc2ccc(F)cc2)c(O)c1`, the “activity, negative = inhibitor” value is -1.61%.
As to `COc1ccc(-c2cc(NC=O)c3ncc(-c4ccc(OC)c(OC)c4)n3c2)cc1OC`, the Potency is 4.44 µM (active).
On the same count and under the same terms, the value for `CCC(C)n1c(NC(=O)c2ccccc2)c(C#N)c2nc3ccccc3nc21` (stereo unspecified) was 18.4 µM (active).
`CC(=O)Nc1ccc(-c2ccnc3c2CC(C(=O)NCc2ccccc2)O3)cc1` (stereo unspecified): the Potency is 1.12 µM (active).
On the same count and under the same terms, in the case of `CC(=O)Nc1sc(/C(C#N)=C\c2cccc(Cl)c2)nc1-c1ccc(C)cc1` it was 11.6 µM (active); in that of `C=CCN1C(=O)c2cccc3c(N4CCCCC4)ccc(c23)C1=O`, 16.4 µM (active).
As to `COc1ccc(-c2coc3cc4oc(=O)cc(-c5ccccc5)c4cc23)cc1F`, the Potency is 1.98 µM (active).
With `CCCCN1C(=O)C2Cc3c([nH]c4ccccc34)CN2C1=S` (stereo unspecified), the Potency is 15.8 µM (active).
With `CCOC1=C/C(=C/c2c(N)n3nc(-c4ccccc4)sc3nc2=O)C=CC1=O`, the “activity, negative = inhibitor” value is 7.32%.
With `COc1ccccc1N=C(C)C1=C(O)CC(c2ccccc2)CC1=O` (stereo unspecified), the Potency is 0.994 µM (active).
With `COc1ccc(/C=C2\Oc3cc(OC(=O)N4CCOCC4)ccc3C2=O)c(OC)c1`, the “activity, negative = inhibitor” value is -8.95%.
For `CC[N+](C)(C(=O)O)/C(=C\c1ccccc1)c1ccnc2ccccc12` (stereo unspecified), the Potency was 18.4 µM (active).
For `COc1ccc(/C=N/NC(=O)c2cccnc2)cc1CSc1ccccn1`, the Potency is 3.14 µM (active).
With `COC(=O)CCS(=O)(=O)c1nc(-c2ccccc2)cc(C(F)(F)F)n1`, the Potency was 12.5 µM (active).
For `CC1(C)Cc2nc3sc4c(SCC(=O)NCc5ccco5)ncnc4c3cc2CO1`, the Potency was 5.59 µM (active).
Take `COc1cc(C2Sc3ccccc3NC3=C2C(=O)OC3)cc(OC)c1OC` (stereo unspecified): the Potency is 17.7 µM (active).
Consider `CC1=CN2C(=N)/C(=C/c3ccc([N+](=O)[O-])o3)C(=O)N=C2S1`, for which the Potency was 14 µM (active).
On the same count and under the same terms, the value for `O=C1S/C(=C\c2ccc(N3CCOCC3)o2)C(=O)N1c1ccccc1` was 3.53 µM (active); that for `Cn1cccc1/C=C1\SC(=Nc2ccc(O)cc2)NC1=O` was 6.27 µM (active).

Values taken from PubChem BioAssay AID651815 (National Center for Advancing Translational Sciences (NCATS), 2012).
